Pf Dd2 growth: blocks in vitro growth of P. falciparum Dd2; 4.3% of 120,000 active; Potency, µM (top dose mostly 28.9 µM), for inactives: at the top dose activity, negative = inhibition, usual class: inhibitors; P. falciparum Dd2 growth, SYBR Green, 72 h; active means well fitted inhibition curve with a large enough effect;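 further: plate controls were DMSO vehicle for no effect and reference drug for full effect; nearly all actives have a fitted effect of over 65% in size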
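Readout: SYBR Green fluorescence, 485 nm excitation, 535 nm emission, after ~16 h lysis at 37C. Before that, Dd2-infected red cells (2.5% hematocrit) grew 72 h with compound, 29 uM top final concentration.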
The depositor's hits bear a star; i = inactive; ! = a repeat was not active; [ ] = dose if it differs, or a comment. The sample as a whole holds a higher share of hits than the screen did. Potency means the concentration at half of the fitted maximal effect.

SMILES	Pf Dd2 growth
CN(C)Cc1cc(C[C@@H]2C[C@H](NCc3ccc(F)cc3)C2(C)C)no1	3.16µM*
NCc1n[nH]c(=O)n1-c1ccc2c(c1)OCO2	-12.3%
Cc1nc(-c2cccs2)cc([C@H]2CN3CC[C@H]2C[C@@H]3CNC(=O)CSCC(=O)O)n1	-4.0%
COCCNc1ncnc2onc(-c3ccc(F)cc3)c12	-11.5%
c1ccc(Nc2cc3c(cn2)CN(CC2CC2)CCN3)cc1	12.6µM*
COc1ccc(C(=O)N2CCC3(CC2)CC2C(=O)NCCN2C3)c(OC)c1 (stereo not drawn)	5.8%
CCOC(=O)CCNC(=O)N1CCCC(Cn2cnc3cccnc32)C1 (stereo not drawn)	17.9%
CN(C)c1ccc(CN2CCC(c3nc4ccncc4[nH]3)C2)cc1 (stereo not drawn)	-17.7%[44.1 µM]
C#C[C@H]1CN2CC[C@H]1C[C@@H]2CNCc1cccc(C#N)c1	14.1µM*
O=C(CC1CCCC1)N1[C@H]2CC[C@@H]1c1cnc(-c3ccccc3)nc1C2	12.6µM*
COc1ccccc1CCN1CCCC(CN(C)C(=O)Cn2cccnc2=O)C1 (stereo not drawn)	-2.3%
COCC1CN(C)CC12CCN(Cc1ccc(F)cc1F)CC2 (stereo not drawn)	-25.4%
FC(F)(F)c1ccc(CN2CCn3c(nnc3-c3ccc(Cl)cc3)C2)cc1	-4.9%
Cc1ccccc1CCC1CCCN(C(=O)CCc2cnccn2)C1 (stereo not drawn)	i
COc1ncccc1-c1cnc2[nH]cc(CC(=O)Nc3ccccc3C)c2c1	10µM*
C#C[C@H]1CN2CC[C@H]1C[C@@H]2COC(=O)Nc1ccc(C(C)(C)C)cc1	-14.7%[44.1 µM]
COc1ccc(NC(=O)c2ccc3c(c2)N(C)C2CCCCN2C3=O)cc1F (stereo not drawn)	-5.8%
COCCO[C@H]1C(=O)N(C2CCN(C(=O)CCn3cccn3)CC2)[C@H]1c1ccncc1	26.5%
CCc1ccc(NC(=O)N2CCc3c(c4ccccc4n3C)C2)cc1	i
CCn1c(COc2ccc(Cl)cc2Cl)nc2ccccc21	-19.2%
COc1ccccc1OCCn1cc(C(=O)c2cccs2)c2ccccc21	i
CC1(C)[C@H](Cc2cc(-c3ccc(F)cc3)on2)C[C@@H]1NCc1cccnc1	7.94µM*
COc1ccccc1-c1ccc2ncc(Nc3ccc(C(N)=O)cc3)n2n1	i
COc1cc2c(cc1OCc1ccncc1)NC(=O)C21CCN(Cc2ccncc2)CC1	i
CCCn1cc(CN2CCC(CO)(Cc3ccccc3Cl)CC2)c(C)n1	i
SMILES	Pf Dd2 growth
CNC(=O)c1noc(CN2CCCC(C)(c3ccccc3)C2)n1 (stereo not drawn)	-15.1%
CCOc1ccc(CC(=O)NC2CCN(c3cc(-c4cccs4)[nH]n3)C2)cc1OCC (stereo not drawn)	i
Cc1nc(-c2ccc(C(F)(F)F)cc2)cc([C@H]2CN3CC[C@H]2C[C@@H]3CNC(=O)C2CC2)n1	i
CCC(C)(C)C(=O)N1C[C@@H](CO)[C@H](c2nc(-c3ccncc3)no2)C1	i
Cn1cnnc1CC1CCCN(C(=O)c2ccccc2)C1 (stereo not drawn)	12.1%
Cc1ccc(NC(=O)N2[C@H]3CC[C@@H]2c2cncnc2C3)cc1F	-1.3%
Cc1nc(-c2ccc(F)cc2)cc([C@H]2CN3CC[C@H]2C[C@@H]3CNS(=O)(=O)Cc2ccccc2)n1	i
Cc1ncc(CN2CCC(N3CCC(C(=O)NCc4ccccn4)CC3)CC2)s1	-8.0%
Cc1ccccc1OCCn1cc(C(=O)c2ccco2)c2ccccc21	1.26µM*
Cc1noc(C)c1CC(=O)N1[C@H]2CC[C@@H]1c1cnc(-c3ccc(F)cc3)nc1C2	-15.8%
COC(=O)[C@@H]1Cc2ncn(C)c2CN1S(=O)(=O)c1ccc(F)cc1	17.3%[44.1 µM]
Cc1ccccc1C(=O)N[C@H]1[C@H](O)[C@H](O)C[C@@H]1c1ccc(N2CCOCC2)nc1	11.5%[44.1 µM]
Cc1noc(C2CC3(CCN(C(=O)CCc4c(C)nn(C)c4C)CC3)CN2C)n1 (stereo not drawn)	-3.2%
CSc1cccc(NC(=O)c2cc3c(N4CCSCC4)nc(C)cn3n2)c1	-93.9%
Cc1nc(N2CCC(NC(=O)c3nn(C)c4ccccc34)CC2)cc(C(F)(F)F)n1	i
Cc1nccn1-c1ccccc1Cn1cc(-c2cncnc2)nn1	-18.9%
CN(C)c1ccc(CN2CC(N3CCc4ccccc43)C2)cc1	i
CCOc1cc(C(=O)NC2CCN(c3cc(-c4ccccc4)[nH]n3)C2)cc(OCC)c1OCC (stereo not drawn)	5.01µM*
CN(C)C1(Cc2cc(-c3ccc(F)cc3)on2)COC1	13.9%[44.1 µM]
CC1(C(=O)NCCc2ccccc2)CCCCC(=O)N1 (stereo not drawn)	7.7%
NC(=O)c1cccc(CN2CCC3(CC2)CC(Cc2ccccc2)=NO3)c1	-4.2%
Cc1nc(-c2cccs2)cc([C@H]2CN3CC[C@H]2C[C@@H]3COC(=O)Nc2cccc(C(F)(F)F)c2)n1	7.94µM*
Brc1ccc(CN2CCC(c3nc4ccncc4[nH]3)C2)cc1 (stereo not drawn)	10µM*!
Cc1cc(-c2cnc3[nH]cc(CC(=O)NCc4cccnc4)c3c2)ccn1	i
CC(=O)N[C@H]1CO[C@H]2[C@@H]1OC[C@@H]2Nc1nccc(C2CCCC2)n1	-8.0%[44.1 µM]
SMILES	Pf Dd2 growth
CCc1nc(C)c(C(=O)N[C@@H]2c3ccccc3C3(CCNCC3)[C@H]2OC)o1	-27.8%
C#C[C@H]1CN2CC[C@H]1C[C@@H]2CNC(=O)Nc1cccc(SC)c1	i
O=[S+]([O-])(c1cccc(C(F)(F)F)c1)N1CCCC2(CC(c3cccc(C(F)(F)F)c3)=NO2)C1 (stereo not drawn)	13.1%
COc1cccc(C(=O)N2CCC(c3n[nH]c(=O)n3Cc3ccc(C)cc3)CC2)c1	i
CCOc1ccc(NC(=O)Cn2cc(C(=O)c3ccccc3)c3ccccc32)cc1	26.2%
Cc1cccc(C2N3CC4(C(C)C)CN2CC(C(C)C)(C3)C4=O)c1 (stereo not drawn)	-19.1%
CC(C)C12CN3CC(C(C)C)(CN(C1)C3c1ccccn1)C2=O (stereo not drawn)	8.91µM*
COc1cccc(CN2C(=O)OC3(CCN(C(=O)Cc4cccc(F)c4)CC3)C2(C)c2cccnc2)c1 (stereo not drawn)	i
O=C(C1CC1)N1C[C@@H]2OCC(=O)N(Cc3ccccc3)[C@@H]2C1	24.0%[44.1 µM]
CCn1cc(C(=O)NCCCN(CC(C)C)CC(C)C)c(=O)c2cc(S(=O)(=O)N3CCc4ccccc4C3)ccc21	2.2%
COCc1nc(C2CCCN(C(=O)C3CC3)C2)no1 (stereo not drawn)	51.5%
COc1ccccc1CN1CCC2(CC1)COCCN2C(=O)OCc1ccccc1	-7.1%[44.1 µM]
O=C(Cn1nc2c(cc1=O)CCCCC2)Nc1cccc2[nH]ccc12	-4.2%
COc1ccccc1-c1ccc2ncc(Nc3ccccc3)n2n1	7.94µM*
Cc1cc(C)c(NC(=O)Nc2ccc3snnc3c2)c(C)c1	i
CCC(CC)c1cc([C@H]2CN3CC[C@H]2C[C@@H]3CNS(=O)(=O)c2cccs2)nc(-c2ccncc2)n1	1.12µM*
COc1ccc(-c2nc(C3CC(=O)N(c4ccc(F)cc4)C3)no2)cc1F (stereo not drawn)	52.6%
